PMC7819943, “Rice protein-binding microarrays: a tool to detect cis-acting elements near promoter regions in rice”
Over roughly 68,000 sequences, “fluorescence intensity (a.u.)” has its median near 9,100; the highest 2% begin near 16,000. This excerpt belongs to a sample that is enriched for the highest values.

The sequences below were run against OsWRKY34 (Oryza sativa, UniProt Q0JBA9 1-250) (assay: protein-binding microarray (RPBM); PBS, 2% BSA, 51.3 ng/ul salmon testes DNA, 50 uM zinc acetate, 200 nM TF, 25 C, 1 h; high values mean tight binding). Settings: protein: recombinant; tags: N-terminal polyhistidine and DsRed monomer fusion (pET32a); label: CyDye5-dUTP incorporated in the synthesized complementary strand; 3' TTTTT single-stranded linker to array surface; dsDNA, one strand shown.
Chain of OsWRKY34 (Q0JBA9 entry or part of it): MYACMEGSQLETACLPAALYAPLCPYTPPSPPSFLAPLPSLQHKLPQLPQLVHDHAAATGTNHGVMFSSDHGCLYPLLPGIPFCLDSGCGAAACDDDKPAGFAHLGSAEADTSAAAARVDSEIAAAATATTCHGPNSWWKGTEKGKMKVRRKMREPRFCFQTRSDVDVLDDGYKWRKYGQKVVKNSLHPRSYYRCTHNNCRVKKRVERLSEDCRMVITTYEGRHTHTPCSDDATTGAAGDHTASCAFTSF
Summary of the method: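 Binding signal here means per-feature fluorescence intensity in arbitrary units. The values were read on an Axon 4000B scanner after a custom Agilent array, double-stranded by primer extension with Cy5-dUTP, was incubated with 200 nM protein at 25 °C for 1 h in PBS with 2% BSA, salmon testes DNA and 50 µM zinc acetate, then washed. The proteins were transcription factors with an N-terminal polyhistidine tag and DsRed, expressed in E. coli BL21-CodonPlus and purified on Ni–NTA.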
In the case of “GGATTTCCTGGGCGGGCGGGGCGCGGATAAGGGGTGTGTGCGGAGTCACCTAGTGCAG”, the binding signal is reported as 17000 fluorescence intensity (a.u.).
In the case of “TGTGGATGGCGGGGCGAGGCGGAATGGGGCGAATGCGGCGCGGAGTCACCTAGTGCAG”, the binding signal is reported as 8240 fluorescence intensity (a.u.).
In the case of “CCGTTGGCTTTTTTAAACATGTTTGACCGTTTATTTTATTCGGAGTCACCTAGTGCAG”, the binding signal is reported as 14100 fluorescence intensity (a.u.).
With “TTTGTGTATTATTTGTATTGTGTTTGTGAATTCAATAAATCGGAGTCACCTAGTGCAG” the binding signal was 8800 fluorescence intensity (a.u.).
With “TGCTGACTTGGCGTTGACCTGTGAAATTCTCTCGCTTCACCGGAGTCACCTAGTGCAG” the binding signal was 11500 fluorescence intensity (a.u.).
For “TCGGTGGGTGGTTGGGGATATTGCAAAAAGTATATAAAAACGGAGTCACCTAGTGCAG”, the binding signal was 15800 fluorescence intensity (a.u.).
“TTTGTGTAACCGATATGTGGGCCCCACATATTTTATTATTCGGAGTCACCTAGTGCAG” was tested, and the binding signal was 9030 fluorescence intensity (a.u.).
With “TTTGTTGGTTGGTTTGACCCTTCCTAATCCTACCTTTGGTCGGAGTCACCTAGTGCAG” the binding signal was 8160 fluorescence intensity (a.u.).
With “GGTGGTGCGCGAGCGTCGGCGGTCGGCGGGAGGGCGGGAGCGGAGTCACCTAGTGCAG” the binding signal was 9180 fluorescence intensity (a.u.).
“GGCGGCCAGATCCGGGGCTGGGGAGGCGACGGCGGCGGGGCGGAGTCACCTAGTGCAG” was tested, and the binding signal was 8710 fluorescence intensity (a.u.).
For “CTGTTCCATTTCTCCTTGTTGCATCAGTAACTCCAAACCACGGAGTCACCTAGTGCAG”, the binding signal was 12200 fluorescence intensity (a.u.).
For “CCCAGATTCGCCCCGCACCGCACCGCCCTTGGCTCGCCCCCGGAGTCACCTAGTGCAG”, the binding signal was 8340 fluorescence intensity (a.u.).
In the case of “CCCTCCCGTCAGTTGACCGTTAGTTGACCGTGTATTTTCTCGGAGTCACCTAGTGCAG”, the binding signal is reported as 12200 fluorescence intensity (a.u.).
With “TTTAGGGGTGTTTGGTTGAGGGGTGAGTGGGATGGGTTGGCGGAGTCACCTAGTGCAG” the binding signal was 10300 fluorescence intensity (a.u.).
“ACTACATCCGCGCACCTGCTTTGCTCGTCGACGATTATAACGGAGTCACCTAGTGCAG” was tested, and the binding signal was 12900 fluorescence intensity (a.u.).
For “TATATATATATATATATATATATATATATATATGTGTGTGCGGAGTCACCTAGTGCAG”, the binding signal was 18100 fluorescence intensity (a.u.).
With “GTTGTTCTTGGCGGCTAGGTCGTGGGGTTTTCTTGTTTCGCGGAGTCACCTAGTGCAG” the binding signal was 22800 fluorescence intensity (a.u.).
In the case of “TGCTCTTTTTTTCTTGATTATAACCTTCCGGGGTAGTTTTCGGAGTCACCTAGTGCAG”, the binding signal is reported as 8720 fluorescence intensity (a.u.).
With “GTGGAGTTGCTTTCTCCTCCTCCTTGTTTGGGTTGGGTGCCGGAGTCACCTAGTGCAG” the binding signal was 11900 fluorescence intensity (a.u.).
In the case of “GCTCTCTCTCTCTCTCTCTCTCGCTGTCTCTCTCCCTCCCCGGAGTCACCTAGTGCAG”, the binding signal is reported as 9110 fluorescence intensity (a.u.).
With “AAAGGTGAGTAGTGGTTTCTGGGTTGCGTCTCCCTTTTTCCGGAGTCACCTAGTGCAG” the binding signal was 12600 fluorescence intensity (a.u.).
For “CTTTAATTTTAATTAGAGTTTCTTGCATCGGTTTCCAATGCGGAGTCACCTAGTGCAG”, the binding signal was 27700 fluorescence intensity (a.u.).
“CACAACTATTTCTACTTTTATCATTCCTACCTTTTCTAATCGGAGTCACCTAGTGCAG” was tested, and the binding signal was 8180 fluorescence intensity (a.u.).
With “GATTGTATATGCCTGATAGGACTAGTTAGTGTGTTTTCTTCGGAGTCACCTAGTGCAG” the binding signal was 9220 fluorescence intensity (a.u.).
With “GTTTGTTGCAGTTTGGTGTGTATGTTTGTTGCACTTTGATCGGAGTCACCTAGTGCAG” the binding signal was 9920 fluorescence intensity (a.u.).
“GAGGTAGGGAGAGGTTTCGTTAGGGTTTCGGGCGGGGATGCGGAGTCACCTAGTGCAG” was tested, and the binding signal was 19900 fluorescence intensity (a.u.).
In the case of “GTGGGAGGGAGGGCGGCGAGCTGCGCGGCGAACCTCGAGCCGGAGTCACCTAGTGCAG”, the binding signal is reported as 8120 fluorescence intensity (a.u.).
“GCAGTCGGTTCGCGTTTGTTTTTTTTCTTTCTTTCTTTTTCGGAGTCACCTAGTGCAG” was tested, and the binding signal was 18400 fluorescence intensity (a.u.).
In the case of “AATTGTAAAGTTGACTTTAATGTTTTTTTTATTGTGGTTTCGGAGTCACCTAGTGCAG”, the binding signal is reported as 8740 fluorescence intensity (a.u.).
“TCTTGACCAACGTTTAACCATTCGTTTTATTTAAAATTTTCGGAGTCACCTAGTGCAG” was tested, and the binding signal was 9450 fluorescence intensity (a.u.).
In the case of “AGATTGGGTTTGGGTGGTGTGAGGATTGATTTGTTTTTTTCGGAGTCACCTAGTGCAG”, the binding signal is reported as 17800 fluorescence intensity (a.u.).
In the case of “GTTGCTTACTACCTGGTATTAGTCATTGTGGGAGTAGTTCCGGAGTCACCTAGTGCAG”, the binding signal is reported as 8160 fluorescence intensity (a.u.).
With “GTGCGTGTAAACTTTTTTGGGGTTGTTTTGGGCGGTTACTCGGAGTCACCTAGTGCAG” the binding signal was 18200 fluorescence intensity (a.u.).
In the case of “ATCCGTGTATTATAGCGTTTCGTAGTAGTATTTTTATGTCCGGAGTCACCTAGTGCAG”, the binding signal is reported as 9280 fluorescence intensity (a.u.).
With “CGTGGAGAGGATTTGAGTGCCTTTTTTGGAGTTTGAGGGGCGGAGTCACCTAGTGCAG” the binding signal was 9570 fluorescence intensity (a.u.).
“ACTATGGGCTTTTGCATCAACAATTGCGAATTTTTTGTATCGGAGTCACCTAGTGCAG” was tested, and the binding signal was 9280 fluorescence intensity (a.u.).
In the case of “ATATATATATATATATATATATATATGCAGCAACAGGGCCCGGAGTCACCTAGTGCAG”, the binding signal is reported as 17400 fluorescence intensity (a.u.).
With “TTCCTATGTTTTTCCTGTGTTTTGTAATTCTCTGTTTTACCGGAGTCACCTAGTGCAG” the binding signal was 10600 fluorescence intensity (a.u.).
For “TCGGGGCGGGTCTGGGAGGGCTTGCGCTTGACACGGACGACGGAGTCACCTAGTGCAG”, the binding signal was 17200 fluorescence intensity (a.u.).
“CGCCTCCGGCCTCCTCACGCACTGCCGCACCACGTCGCACCGGAGTCACCTAGTGCAG” was tested, and the binding signal was 9020 fluorescence intensity (a.u.).
With “TTTGCGGGTGGAGTTTTTTAAGTTTTTGGATTTCCTGTTTCGGAGTCACCTAGTGCAG” the binding signal was 11700 fluorescence intensity (a.u.).
“CGGTAGTGCGTTAGGTCTTCTCCAAGTCTCTTGGCTTTTACGGAGTCACCTAGTGCAG” was tested, and the binding signal was 11100 fluorescence intensity (a.u.).
For “GTACGACAGTAGTTGTTTTTCTCGCTTTTGATTTTGAGTCCGGAGTCACCTAGTGCAG”, the binding signal was 8560 fluorescence intensity (a.u.).
“TGTACATGTGTTTGATTTTGCTTGTGGTTGCCGTGGATTTCGGAGTCACCTAGTGCAG” was tested, and the binding signal was 11500 fluorescence intensity (a.u.).
In the case of “ATTCTCTAAATGTTTGACGCTGTTGACTTTTTAAAACATGCGGAGTCACCTAGTGCAG”, the binding signal is reported as 16600 fluorescence intensity (a.u.).
For “GTGGACTTTTTTCCTTCTCCTTTTCCTTTGTGTTGTTTCGCGGAGTCACCTAGTGCAG”, the binding signal was 8860 fluorescence intensity (a.u.).
